Data from PubChem BioAssay (NCATS).
Records with an inconclusive call do not appear. Where a call stands in place of a potency, no number is given. Calls of active or inactive are those of the source. Calls follow the shape of the dose curve; as a rule, active = well fitted activation curve with a large enough effect in the repeat runs; inconclusive = weak or mixed curves; inactive = flat fitted curve, though single readings scatter.

Experiment: qHTS assay for small molecule agonists of the antioxidant response element (ARE) signaling pathway measured by Nrf2-dependant transcriptional activity (AID 720636)
Conditions: ARE-luc HepG2, Nrf2 luciferase reporter, 16 h; series mostly up to 92.4 µM
Text: National Center for Advancing Translational Sciences [NCATS] NIH Chemical Genomics Center [NCGC] U.S. Environmental Protection Agency [EPA] National Institutes of Environmental Health Sciences [NIEHS] National Toxicology Program [NTP] Assay Overview: The antioxidant response element (ARE) signaling pathway plays an important role in the cellular anti-oxidant defense. Exposure to stressors which are exogenous like ionizing radiations, chemicals, U-V light, and endogenous like cell signaling, metabolic processes or inflammation, reactive oxygen species (ROS), can induce oxidative stress in the cells. Oxidative stress has been implicated in the pathogenesis of a variety of diseases ranging from cancer to neurodegeneration. ARE-luc HepG2 cell line (Simmons et al., Current Chemical Genomics, 5:1-12, 2011) has been used for identifying the chemicals that induce oxidative stress. The cell line has an Nrf2-responsive luciferase reporter gene that has been engineered to measure Nrf2-dependant transcriptional activity.
Assay Protocol Summary: For measuring ARE induction; 2,000 ARE-luc HepG2 cells in 5 uL of assay medium containing 1% dialyzed FBS per well were dispensed into white wall/solid bottom 1536-well plates using a Flying Reagent Dispenser (FRD) (Aurora Discovery). The assay plates were incubated for 6 hr at 37 C to allow cell attachment to the well bottom, followed by the transfer of 23 nL compound or DMSO vehicle by a pin tool (Kalypsys). The plates were incubated for 16 hr at 37 C and 5% CO2, followed by the addition of 5 uL of ONE-GloTM luciferase reagent (Promega) into each well using FRD. After 30 min room temperature incubation, plates were read on a ViewLux plate reader (PerkinElmer).
Potency is read from the fitted curve at half-maximal effect.

Row | Compound | Potency
1 | CC(=O)Nc1cccc(C)c1 | inactive
2 | O=C1c2ccccc2C(=O)C1(O)O | inactive
3 | C[Si](C)(C)Cl | inactive
4 | CC(=O)OCc1ccc2c(c1)OCO2 | inactive
5 | N=C1C=CC(=C(c2ccc(N)cc2)c2ccc(N)cc2)C=C1 | inactive
6 | CC(CCC(=O)O)(c1ccc(O)cc1)c1ccc(O)cc1 | inactive
7 | CCCCC(CC)COC(=O)COc1ccc(Cl)cc1Cl (stereo not given) | inactive
8 | c1ccncc1 | inactive
9 | Cc1ccc(S(N)(=O)=O)cc1 | inactive
10 | COc1ccc(C)cc1N | inactive
11 | c1ccc2ncccc2c1 | inactive
12 | C=CC(=O)CC | inactive
13 | CCCCC(CC)COCCCN (stereo not given) | inactive
14 | CCCCCCN | inactive
15 | CC/C=C/C/C=C/C/C=C/CCCCCCCC(=O)OCC | 66.8 µM (active)
16 | CCc1ccc(C(c2ccc(CC)cc2)C(Cl)Cl)cc1 | inactive
17 | CCCCCCCC/C=C\CCCCCCCC(=O)N(CCO)CCO | inactive
18 | O=C(O)/C=C/c1ccc(/C=C/C(=O)O)cc1 | inactive
19 | Cc1ccc(O)c(N)c1 | 42.2 µM (active)
20 | C=CC(=O)OCCCCCCOC(=O)C=C | inactive

Row | Compound | Potency
21 | Oc1cc(Cl)cc(Cl)c1Cl | inactive
22 | CCC(Cl)CC(Cl)C(Cl)C(Cl)C(Cl)C(C)Cl (stereo not given) | inactive
23 | CCCCOC(=O)COc1ccc(Cl)cc1Cl | inactive
24 | C=CC1CO1 (stereo not given) | inactive
25 | C1CCCNCC1 | inactive
26 | Brc1cc(Br)c(Oc2cc(Br)c(Br)cc2Br)cc1Br | inactive
27 | CC(=O)c1ccc(Cl)c(Cl)c1Cl | inactive
28 | CCCCCCc1ccc(-c2ccc(C#N)cc2)cc1 | inactive
29 | O=CC(=O)c1ccccc1 | inactive
30 | O=[N+]([O-])c1ccccc1Nc1ccccc1 | inactive
31 | Cc1cc(=O)oc2cc(O)cc(O)c12 | inactive
32 | Nc1ccc(-c2ccc(N)c(O)c2)cc1O | inactive
33 | C=CC(C)(O)CCCC(C)CCCC(C)CCCC(C)C (stereo not given) | inactive
34 | O=C(O)c1ccc([N+](=O)[O-])cc1 | inactive
35 | c1ccc2c(c1)ccc1ccccc12 | inactive
36 | c1cc2c3c(c1)ccc1cccc(c13)C2 | inactive
37 | C[C@@H]1CC2(OC(O)[C@]3(C)O[C@H]23)O[C@H]2C[C@@]3(C)[C@@H]4CC[C@H]5C(C)(C)C(O[C@@H]6OC[C@@H](O)[C@H](O)[C@H]6O)CC[C@@]56C[C@@]46CC[C@]3(C)[C@@H]12 (stereo not given in full) | inactive
38 | Cc1ccccc1OCC1CO1 (stereo not given) | inactive
39 | NC(=O)Nc1nc2ccccc2[nH]1 | inactive
40 | c1ccc(COCc2ccccc2)cc1 | inactive
